Our source for the AC50 and outcome values is PubChem BioAssay (EPA / NIEHS).

Assay [1] is described as follows: TAMU_HCS_1.5hr_SingleDonor1434_Cytotoxicity: Cytotoxicity Assessment using High-content Screening (HCS) Fluorescent Imaging for the Texas A&M University (TAMU) 1.5-hr Human Induced Pluripotent Stem Cell (iPSC)-derived Cardiotoxicity Assay (AID 2284234; active = hit-call score of the fitted dose curve at least 0.9, where 1 is the maximum). The procedure, abridged:
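Human iPSC-derived cardiomyocytes dosed at 0.2, 1, 10, 100 uM final (0.5% DMSO) for 90 min at 37 C. Hoechst 33342-stained nuclei counted by 10x high-content imaging; POD is EC10, a 10% drop in total cell count versus DMSO.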

Assay [2] can be described thus: CCTE_Mundy_HCI_Cortical_NOG_NeuronCount: CCTE's Neurite Outgrowth Assay in rat cortical cells for Neuron Count, Mundy Lab (AID 2284236; active = hit-call score of the fitted dose curve at least 0.9, where 1 is the maximum;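 also: neurons counted by imaging betaIII-tubulin and Hoechst stained cortical cells; cells exposed to compound for about 48 hours before fixation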). The procedure, abridged: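 Read-out: neuron number by high-content imaging of betaIII-tubulin (Alexa Fluor-488) and Hoechst-labelled rat primary cortical cells.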
Assay [3] can be described thus: CCTE_Mundy_HCI_Cortical_NOG_BPCount: CCTE's Neurite Outgrowth Assay in rat cortical cells for Branch Point Count, Mundy Lab (AID 2284237).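 Also: branch points counted about two days after chemical exposure.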 The procedure, abridged: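 Measured 50.33 h after dosing, this morphology endpoint uses rat primary cortical cultures labelled for betaIII-tubulin. Branch points are quantified by high-content imaging, with DMSO as negative control and baseline.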

A short description of assay [4]: CCTE_Mundy_HCI_hNP1_Casp3_7: CCTE's Caspase-Glo 3/7 Assay in human neuroprogenitor cells for Apoptosis, Mundy Lab (AID 2284240). The procedure, abridged: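 Apoptosis is scored by activated caspase-3/7 luminescence in WA09-derived neural progenitor cells, measured 26.5 h after chemical dosing. Values represent gain of signal relative to DMSO vehicle.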
The nature of assay [5]: CCTE_Mundy_HCI_hNP1_CellTiter: CCTE's Cell Titer-Glo 2 Assay in human neuroprogenitor cells for Viability, Mundy Lab (AID 2284241; active = hit-call score of the fitted dose curve at least 0.9, where 1 is the maximum). A digest of the protocol: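 Human neural progenitor cells (hNP1, WA09-derived) were plated on poly-L-ornithine/laminin and grown 40 to 44 hours at 37 °C, 5% CO2 before chemical addition. Twenty-four hours later, ATP was measured by CellTiter-Glo luminescence; loss of signal versus DMSO indicates reduced viability.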

Assay [6] can be described thus: CCTE_Mundy_HCI_Cortical_Synap_Neur_Matur_NeuronCount: CCTE's Synaptogenesis and Neurite Maturation Assay in rat cortical cells for Neuron Count, Mundy Lab (AID 2284242; active = hit-call score of the fitted dose curve at least 0.9, where 1 is the maximum;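 also: hits reduce neuron count versus DMSO baseline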). A digest of the protocol:
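Rat primary cortical cells, AraC added at DIV 5, dosed with media change from DIV 7 to DIV 12. Fixed, Hoechst-stained and immunolabelled for MAP2 and synaptophysin; neuron number counted by high-content imaging, loss fitted versus DMSO.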

The nature of assay [7]: IUF_NPC2c_oligodendrocyte_migration_120hr: Leibniz Research Institute for Environmental Medicine (IUF) 120-hour Neural Progenitor Cell Migration Assay for Oligodendrocyte Migration (NPC2c) (AID 2284297).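 Also: O4-positive oligodendrocyte migration distance divided by radial glia migration distance.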 The procedure, abridged: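 Human fetal neural progenitor spheres (0.3 mm) are plated on poly-D-lysine/laminin in N2 differentiation medium and exposed for 120 h, with half-medium renewal at day 3. Oligodendrocyte (O4+) migration distance comes from ICC imaging, normalised to radial glia migration.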

Assay [8] is described as follows: IUF_NPC2a_radial_glia_migration_120hr: Leibniz Research Institute for Environmental Medicine (IUF) 120-hour Neural Progenitor Cell Migration Assay for Radial Glia Migration (NPC2a) (AID 2284298). A digest of the protocol:
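Human fetal-cortex neural progenitor spheres (0.3 mm) plated on poly-D-lysine/laminin in N2 differentiation medium, exposed 120 h at 37C with half-medium renewal at day 3. Radial glia migration distance (um) measured from Hoechst-stained nuclei images; DMSO baseline.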

The nature of assay [9]: IUF_NPC2b_neuronal_migration_120hr: Leibniz Research Institute for Environmental Medicine (IUF) 120-hour Neural Progenitor Cell Migration Assay for Neuron Migration (NPC2b) (AID 2284300). The procedure, abridged: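 0.3 mm hNPC spheres on poly-D-lysine/laminin in N2 differentiation medium exposed 120 h, half-medium refresh day 3; 7 concentrations, DMSO max 0.1%. Neuron (TUBB3) distance from sphere core by ICC imaging, normalised to radial glia migration.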

A short description of assay [10]: IUF_NPC3_neuronal_differentiation_120hr: Leibniz Research Institute for Environmental Medicine (IUF) 120-hour Neuronal Differentiation Assay (NPC3) (AID 2284301). The procedure, abridged:
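Single 0.3 mm neurospheres from human fetal cortex were plated in differentiation medium containing test compound. Medium was half-replaced on day 3. After 120 h cells were fixed, immunostained and imaged, and neuronal fraction was scored against DMSO control.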

The nature of assay [11]: IUF_NPC4_neurite_length_120hr: Leibniz Research Institute for Environmental Medicine (IUF) 120-hour Neuronal Morphology Assay for Neurite Length (NPC4) (AID 2284302). A digest of the protocol: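 Read-out is mean neurite length in µm of TUBB3-positive neurons, skeletonized from high-content fluorescence images after 120 h. Single 0.3 mm primary human neural progenitor spheres differentiated on poly-D-lysine/laminin under continuous compound exposure; DMSO was baseline.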

Assay [12] can be described thus: IUF_NPC4_neurite_area_120hr: Leibniz Research Institute for Environmental Medicine (IUF) 120-hour Neuronal Morphology Assay for Neurite Area (NPC4) (AID 2284305; active = hit-call score of the fitted dose curve at least 0.9, where 1 is the maximum). A digest of the protocol: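 Neurite area is read out as the mean pixel area, excluding nuclei, of skeletonized TUBB3-positive neurons imaged after 120 h. Primary human neural progenitor spheres differentiated on poly-D-lysine/laminin with compound present from day 0. Activity was referenced to DMSO controls.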

A short description of assay [13]: IUF_NPC2-5_cytotoxicity_72hr: Cytotoxicity Assessment at 72 hours in the Leibniz Research Institute for Environmental Medicine (IUF) Neural Progenitor Cell Migration and Differentiation Assay for Cytotoxicity (NPC2-5) (AID 2284306; active = hit-call score of the fitted dose curve at least 0.9, where 1 is the maximum;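 also: LDH release into supernatant measured by resorufin fluorescence marking membrane damage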). A digest of the protocol: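 Membrane integrity loss was scored from fluorescence (RFU) of resorufin generated by LDH in culture supernatant, 72 h after dosing. Differentiating human progenitor spheres received seven serial compound concentrations alongside a solvent control.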

A short description of assay [14]: IUF_NPC2-5_cytotoxicity_120hr: Cytotoxicity Assessment at 120 hours in the Leibniz Research Institute for Environmental Medicine (IUF) Neural Progenitor Cell Migration and Differentiation Assay (NPC2-5) (AID 2284307; active = hit-call score of the fitted dose curve at least 0.9, where 1 is the maximum;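 as to AC50: LDH released into supernatant as membrane damage marker via resorufin fluorescence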). The procedure, abridged:
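Human fetal (GW 16-19) neural progenitor spheres (0.3 mm) plated on poly-D-lysine/laminin in N2 differentiation medium, exposed 120 h with half-medium renewal at day 3; 7 concentrations plus solvent control, DMSO ≤0.1%. LDH release in supernatant read by resorufin fluorescence.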

Assay [15] can be described thus: IUF_NPC2-5_cell_number_120hr: Cell Number Assessment at 120 hours in the Leibniz Research Institute for Environmental Medicine (IUF) Neural Progenitor Cell Migration and Differentiation Assay (NPC2-5) (AID 2284308).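 Also: count of Hoechst-stained nuclei in migration zone around plated human neural progenitor spheres.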 A digest of the protocol:
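Human fetal neural progenitor spheres (0.3 mm) plated on poly-D-lysine/laminin in N2 differentiation medium, exposed five days across 7 concentrations with half-medium refresh at day 3. Hoechst-positive nuclei counted in migration area at 120 h, relative to DMSO.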

Assay [16] can be described thus: IUF_NPC2-5_viability_120hr: Viability Assessment at 120 hours in the Leibniz Research Institute for Environmental Medicine (IUF) Neural Progenitor Cell Migration and Differentiation Assay (NPC2-5) (AID 2284312). The procedure, abridged:
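Alamar blue resorufin fluorescence read after 5 days of differentiation, with compound present from day 0 and replenished at day 3. Primary hNPC spheres on laminin-coated plates, 37C; seven concentrations plus solvent control, fitted against DMSO.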

A short description of assay [17]: CCTE_Mundy_HCI_iCellGluta_NOG_NeuriteLength: CCTE's Neurite Outgrowth Assay in iCellGluta cells for Neurite Length, Mundy Lab (AID 2284318; active = hit-call score of the fitted dose curve at least 0.9, where 1 is the maximum). A digest of the protocol: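 Automated high-content imaging of betaIII-tubulin (Alexa Fluor-488) and Hoechst-stained cells gave neurite length, normalized to the DMSO baseline.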
Assay [18] can be described thus: TAMU_PeakParms_SingleDonor1434_Asystole: Texas A&M University (TAMU) 1.5-hr Human Induced Pluripotent Stem Cell (iPSC)-derived Cardiomyocytes Calcium (Ca+2) Flux Assay for Cardiotoxicity: Asystole (quiescence of beating) (AID 2284328; active = hit-call score of the fitted dose curve at least 0.9, where 1 is the maximum). A digest of the protocol: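 Average Ca2+-flux peak frequency (beats/s) was recorded in single-donor iPSC-derived cardiomyocytes after 90 min exposure (0.2–100 uM final, 0.5% DMSO). Asystole POD set as EC95 against DMSO, no preprocessing.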

Assay [19] can be described thus: IUF_NPC1_cytotoxicity_72hr: Cytotoxicity Assessment at 72 hours in the Leibniz Research Institute for Environmental Medicine (IUF) Neural Progenitor Cell Proliferation Assay (NPC1) (AID 2284332; active = hit-call score of the fitted dose curve at least 0.9, where 1 is the maximum;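 also: rising LDH signal means more cytotoxicity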). A digest of the protocol: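 Human fetal neural progenitor spheres (0.3 mm) in EGF/FGF proliferation medium, 37C, exposed 72 h without renewal. LDH release in supernatant read by resorufin fluorescence; gain of signal scored relative to dynamic range.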

Assay [20] in a line: CCTE_Mundy_HCI_iCellGluta_NOG_NeuriteCount: CCTE's Neurite Outgrowth Assay in iCellGluta cells for Neurite Count, Mundy Lab (AID 2284342; active = hit-call score of the fitted dose curve at least 0.9, where 1 is the maximum;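 also: chemical exposure about 48 hours starting 2 hours after plating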).

SMILES strings stand for the structures. Values joined by “and” are separate entries in the source; they are usually repeats but may differ in a detail not shown here. Identical values can stand only once. Records with an inconclusive call do not appear. More than one record can exist for a structure, and the calls need not agree. Active and inactive are the calls of the source. The calls were made as follows, unless noted: active = hit-call score of the fitted dose curve at least 0.9, where 1 is the maximum; inactive = score below 0.9.

As to `[CH3][Hg][Cl]`, the AC50 in assay [1] was 8350 nM (active); in [2] it was 708 nM (active) and 631 nM (active); in [3], 244 nM (active); in assay [4] it was 1150 nM (active); in assay [5] it was 9570 nM (active); in [6] it was 850 nM (active). Also, the AC50 was 128 nM (active) in assay [7]; 1.05 µM (active) and 160 nM (active) in assay [8]; 138 nM (active) in [9]; 325 nM (active) and 124 nM (active) in assay [10]; 298 nM (active) and 69.7 nM (active) in assay [11]; 629 nM (active) and 78.3 nM (active) in assay [12]. In addition, the AC50 in assay [14] was 275 nM (active); in [15] it was 823 nM (active) and 130 nM (active); in [16], 276 nM (active); in [17] it was 76.3 nM (active); in assay [20], 96.5 nM (active). For the same compound, the compound was called inactive in assay [7], in assay [9], in assay [13], in assay [14], in assay [16] and in [18]. The call in assay [19] was inactive.
